Test results reported in PubChem BioAssay AID588358 (NMMLSC, 2011).
Out of some 310,000 compounds screened, about 1,500 (0.48%) were called active.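 Rule for the calls: active = binding more than 3 SD below its plate's average and above zero; inconclusive = below that plate limit but binding exactly zero; inactive = the rest.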 The list comes from a sample in which actives are over-represented; it also holds similar structures and randomly drawn compounds.

Target: Desmoglein-3 (Homo sapiens) (UniProt P32926)
Sequence (P32926 whole entry, looked up, the tested form may be a part): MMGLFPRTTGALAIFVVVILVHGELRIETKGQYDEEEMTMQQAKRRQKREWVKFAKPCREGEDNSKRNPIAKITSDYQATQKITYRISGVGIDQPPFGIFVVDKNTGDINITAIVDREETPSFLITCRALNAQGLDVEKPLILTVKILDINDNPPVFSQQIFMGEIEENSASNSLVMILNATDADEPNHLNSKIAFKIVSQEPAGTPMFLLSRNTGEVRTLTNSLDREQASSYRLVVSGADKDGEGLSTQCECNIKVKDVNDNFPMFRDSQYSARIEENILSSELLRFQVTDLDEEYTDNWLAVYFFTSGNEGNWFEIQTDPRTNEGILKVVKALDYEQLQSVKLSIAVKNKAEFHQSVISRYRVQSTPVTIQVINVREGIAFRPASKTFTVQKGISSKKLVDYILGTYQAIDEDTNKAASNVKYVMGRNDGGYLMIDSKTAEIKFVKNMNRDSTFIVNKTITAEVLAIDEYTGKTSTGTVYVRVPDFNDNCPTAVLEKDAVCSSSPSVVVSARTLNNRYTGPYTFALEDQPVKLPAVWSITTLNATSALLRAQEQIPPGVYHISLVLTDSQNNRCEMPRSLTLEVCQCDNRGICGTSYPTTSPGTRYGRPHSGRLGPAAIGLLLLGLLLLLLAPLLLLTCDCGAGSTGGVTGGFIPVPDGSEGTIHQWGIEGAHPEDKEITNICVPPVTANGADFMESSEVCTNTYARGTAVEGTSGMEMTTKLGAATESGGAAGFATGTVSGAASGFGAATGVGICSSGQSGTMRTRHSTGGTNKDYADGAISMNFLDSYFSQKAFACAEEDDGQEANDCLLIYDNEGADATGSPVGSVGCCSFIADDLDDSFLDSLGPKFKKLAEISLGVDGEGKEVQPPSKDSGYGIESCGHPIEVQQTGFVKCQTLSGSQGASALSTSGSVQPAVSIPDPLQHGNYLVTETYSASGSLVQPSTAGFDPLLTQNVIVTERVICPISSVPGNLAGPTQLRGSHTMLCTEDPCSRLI
Assay: blockers of anti-DSG3 scFv binding – biochemical, bead-based, flow cytometry, scFv-GFP, primary screen (AID 588358);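 note: hits lower antibody fragment binding to DSG3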
Details: DSG3-coupled beads, at 10 µM, hits give low values

Q: `COc1ccc(N(CC(=O)NCCSCc2cccc(Cl)c2)S(C)(=O)=O)cc1` was tested. Which binding (percent of control) did it give?
A: 104% (inactive)

Q: Which binding (percent of control) does the source give for `Cc1cccc(N2CCN(S(=O)(=O)c3ccc(-c4cc(C)no4)s3)CC2C)c1` (configuration not stated) here?
A: 96.5% (inactive)

Q: How did the binding (percent of control) turn out when `Cc1ccc(S(=O)(=O)N2C[C@H]3n4c(=O)ccc(=O)n4C[C@H](OC(=O)NC4CCCC4)[C@@]3(O)C2)cc1` was run?
A: 103% (inactive)

Q: With `Cc1nnc(SCC(=O)Nn2cnnc2)s1` as the compound, how does the binding (percent of control) read?
A: 89.8% (active)

Q: `O=C(N/N=C\c1cccnc1)c1cc(-c2ccccc2)nc2c(Cl)cccc12` was tested. Which binding (percent of control) did it give?
A: 111% (inactive)

Q: For `O=C(C1=C(O)C(=O)N(Cc2ccccc2)C1c1cccnc1)c1ccco1` (configuration not stated), which binding (percent of control) is on record?
A: 64.8% (active)

Q: For `CC(C)CCOc1ccc(C(=O)Nc2cc(S(=O)(=O)N3CCOCC3)ccc2N2CCOCC2)cc1`, which binding (percent of control) is on record?
A: 102% (inactive)

Q: How did the binding (percent of control) turn out when `COC(=O)c1ccccc1N=NNc1ccc([N+](=O)[O-])cc1` was run?
A: 104% (inactive)

Q: Which binding (percent of control) does the source give for `N#CCCN(C(=S)Nc1ccc(Cl)c(Cl)c1)C1CCCCC1` here?
A: 105% (inactive)

Q: `CCOC(=O)c1cc2cc3ccccc3cc2oc1=O` was tested. Which binding (percent of control) did it give?
A: 105% (inactive)

Q: How did the binding (percent of control) turn out when `COc1ccc(Cl)cc1NC(=O)CN(C)C(=O)c1cn(-c2ccccc2)nc1-c1cccs1` was run?
A: 112% (inactive)

Q: `O=[N+]([O-])c1ccc(N=NNc2ccc([N+](=O)[O-])cc2)cc1` was tested. Which binding (percent of control) did it give?
A: 44.4% (active)

Q: `O=S(=O)(c1ccc(-c2ccccc2)cc1)N1CCCC1` was tested. Which binding (percent of control) did it give?
A: 95.9% (inactive)

Q: For `Cc1cc(-c2ccc(S(=O)(=O)N3CCN(c4cccc(C(F)(F)F)c4)CC3)s2)on1`, which binding (percent of control) is on record?
A: 80% (inactive)

Q: With `Cc1ccc(NC(=O)Cn2sc3ccccc3c2=O)cc1` as the compound, how does the binding (percent of control) read?
A: 58.5% (active)

Q: Which binding (percent of control) does the source give for `O=C(N/N=C/c1cccnc1)c1cc2ccccc2cc1O` here?
A: 97.3% (active)

Q: Which binding (percent of control) does the source give for `Cn1c(=O)[nH]c(=O)c2c1[nH]c(=S)n2Cc1ccccc1` here?
A: 99.1% (inactive)

Q: `CCOc1cc(C2C(C(=O)c3ccco3)=C(O)C(=O)N2Cc2ccccc2)ccc1O` (configuration not stated) was tested. Which binding (percent of control) did it give?
A: 104% (inactive)

Q: With `CN(C)c1ccc(CSc2ccccc2)cc1` as the compound, how does the binding (percent of control) read?
A: -6.16% (active)

Q: How did the binding (percent of control) turn out when `O=C(O)c1ccc(S(=O)(=O)c2ccccc2)s1` was run?
A: 123% (inactive)

Q: Which binding (percent of control) does the source give for `CN(c1ccccc1)S(=O)(=O)c1ccc(C(=O)NCc2cccnc2)cc1` here?
A: 97.8% (inactive)

Q: With `Cc1cc(Cl)ccc1C(=O)C1CCCN(C(=O)c2ccc3c(c2)OCO3)C1` (configuration not stated) as the compound, how does the binding (percent of control) read?
A: 103% (inactive)

Q: `O=[N+]([O-])c1ccc(C(S(=O)(=O)Cc2ccccc2)S(=O)(=O)Cc2ccccc2)cc1` was tested. Which binding (percent of control) did it give?
A: 100% (inactive)

Q: With `COc1ccc(C=C2CCC3C(CCCC34OCCO4)C2=O)cc1` (configuration not stated) as the compound, how does the binding (percent of control) read?
A: 104% (inactive)

Q: `COc1cc(OC)cc(C(=O)NCCSCc2ccc(Cl)cc2)c1` was tested. Which binding (percent of control) did it give?
A: 76.3% (active)

Q: How did the binding (percent of control) turn out when `CCOc1cc(N2CCOCC2)c(OCC)cc1NC(=O)C1=NN(c2cccc(C)c2)C(=O)CC1` was run?
A: 102% (inactive)

Q: With `O=C(CCc1ccc(O)cc1)NN=Cc1cc(Br)ccc1O` as the compound, how does the binding (percent of control) read?
A: 106% (inactive)

Q: How did the binding (percent of control) turn out when `C=CC1=C(C(=O)O)N2C(=O)[C@@H](NC(=O)/C(=N\OCC(=O)O)c3csc(N)n3)[C@H]2SC1` was run?
A: 71% (active)

Q: Which binding (percent of control) does the source give for `Cc1ccccc1OS(=O)(=O)c1cccc([N+](=O)[O-])c1` here?
A: 100% (inactive)

Q: With `COC(=O)[C@H]1C[C@H](OC(=O)NCc2ccccc2)[C@@]2(O)CN(S(=O)(=O)c3ccc(C)cc3)CC2[C@H]1C(=O)OC` (some centres not stated) as the compound, how does the binding (percent of control) read?
A: 110% (inactive)

Q: Which binding (percent of control) does the source give for `C(=N\N1CCN(c2ccccn2)CC1)/C1=C(N2CCOCC2)C(=C/c2ccccc2)/CC1` here?
A: 109% (inactive)

Q: For `COc1ccc(NC(=O)CSc2nnnn2-c2cccc(OC)c2)cc1`, which binding (percent of control) is on record?
A: 92.2% (inactive)

Q: How did the binding (percent of control) turn out when `Cc1ccc(NC(=O)Cn2c(C)csc2=O)cc1` was run?
A: 92.9% (inactive)

Q: Which binding (percent of control) does the source give for `O=C(c1cc(-c2ccc(F)cc2)on1)N1CCN(c2ccc(F)cc2)CC1` here?
A: 91% (inactive)

Q: How did the binding (percent of control) turn out when `COC(=O)c1ccc(/C=N/NC(=O)C(=O)N2CCCCCC2)cc1` was run?
A: 102% (inactive)

Q: For `COc1cccc(NC(=O)Nc2ccc(F)cc2)c1`, which binding (percent of control) is on record?
A: 99.8% (inactive)

Q: With `CCN(CC)C(=O)C1=C(C)N(Cc2ccc(OC)cc2)C(=O)C(CC(=O)NCCCCc2ccccc2)C1` (configuration not stated) as the compound, how does the binding (percent of control) read?
A: 109% (inactive)

Q: How did the binding (percent of control) turn out when `Cc1cccc(C(=O)Nc2nnc(S(=O)(=O)N3CCCCCC3)s2)c1` was run?
A: 29.9% (active)

Q: With `COc1ccc(-c2noc(CNC(=O)C(C)Oc3ccccc3)n2)cc1` (configuration not stated) as the compound, how does the binding (percent of control) read?
A: 109% (inactive)

Q: `O=c1ccc(-c2ccc(S(=O)(=O)Nc3ccccc3)o2)n[nH]1` was tested. Which binding (percent of control) did it give?
A: 110% (inactive)

Q: For `Cc1cccc(NC(=O)Nc2ccc3c(c2)OCO3)n1`, which binding (percent of control) is on record?
A: 134% (inactive)

Q: `O=c1c2[nH]c3ccc(Cl)cc3c2ncn1Cc1ccccn1` was tested. Which binding (percent of control) did it give?
A: 51% (active)

Q: How did the binding (percent of control) turn out when `O=S1(=O)CCN(C2CCCCCCCCCCC2)CC1` was run?
A: 96.7% (inactive)

Q: With `c1ccc(-c2cc(-c3ccccc3)[nH]n2)cc1` as the compound, how does the binding (percent of control) read?
A: 95% (inactive)

Q: For `COc1ccc(CCNC(=O)CN(c2ccccc2)S(=O)(=O)c2ccccc2)cc1`, which binding (percent of control) is on record?
A: 97.8% (inactive)

Q: `Cc1ccc(NC(=O)CN2CCc3ccccc3C2)cc1` was tested. Which binding (percent of control) did it give?
A: 95.1% (inactive)

Q: How did the binding (percent of control) turn out when `NS(=O)(=O)c1ccc(NC(=O)COC(=O)CCc2c[nH]c3ccccc23)cc1` was run?
A: 96.4% (inactive)

Q: `COc1cccc(/C=N\Nc2nncc(-c3ccccc3)n2)c1` was tested. Which binding (percent of control) did it give?
A: 90.1% (active)

Q: Which binding (percent of control) does the source give for `COc1ccc(NC(=O)CN(C)C(=O)c2cc(-c3ccc(C)o3)nc3ccccc23)cc1` here?
A: 96.9% (inactive)

Q: With `O=C(NCc1nnnn1-c1ccc(Cl)cc1)c1ccc([N+](=O)[O-])o1` as the compound, how does the binding (percent of control) read?
A: 98.8% (inactive)

Q: With `Cc1ccc(-c2ccc(C3=CC(=O)CC(C)(C)C3=O)cc2)cc1` as the compound, how does the binding (percent of control) read?
A: 97.6% (inactive)

Q: `CC(=O)c1c(C)n(-c2ccc(C)cc2)c2ccc(O)cc12` was tested. Which binding (percent of control) did it give?
A: 61.8% (active)

Q: For `CCc1cccc(CC)c1NC(=S)NCc1ccc2[nH]c(C)cc2c1`, which binding (percent of control) is on record?
A: 78.1% (inactive)

Q: `O=[N+]([O-])c1c(NCCO)cc(Sc2nc3ccccc3s2)c2nonc12` was tested. Which binding (percent of control) did it give?
A: 83.3% (active)

Q: With `Cc1ccc(S(=O)(=O)NN=C2CC(C)(C)CC(=O)C2(C)C)cc1` as the compound, how does the binding (percent of control) read?
A: 98.4% (inactive)

Q: Which binding (percent of control) does the source give for `Fc1ccccc1/C=N/n1c(-c2cccnc2)n[nH]c1=S` here?
A: 104% (inactive)

Q: Which binding (percent of control) does the source give for `Cc1cccc2c1cnn2C(=O)CCC(=O)NC1CCCCC1` here?
A: 102% (inactive)

Q: For `Cc1cc(C)n(-c2ccc3nncn3n2)n1`, which binding (percent of control) is on record?
A: 99% (inactive)

Q: For `COCC1CCCCN1C(=O)c1cc(COc2ccc(C)c(C)c2)on1` (configuration not stated), which binding (percent of control) is on record?
A: 101% (inactive)

Q: For `COc1ccc(-c2csc(Cc3nc(O)cs3)n2)cc1`, which binding (percent of control) is on record?
A: 8.21% (active)

Q: Which binding (percent of control) does the source give for `O=C(Nc1ccc(F)c(Cl)c1)C1CCN(S(=O)(=O)c2cccnc2)CC1` here?
A: 109% (inactive)

Q: Which binding (percent of control) does the source give for `COc1ccc(C(C)(C)C)cc1NC(=O)CN(C)C1=NS(=O)(=O)c2ccccc21` here?
A: 104% (inactive)
